Data as given in PubChem BioAssay (NCATS).
Results filed as inconclusive are left out. Activity calls are given as the source filed them. Unless noted, calls come from the whole dose curve; as a rule, active = well fitted curve in the direction sought with a large enough effect; inconclusive = small, poorly fitted or top-dose-only effect, or another doubt; inactive = no such curve, though single readings can be large; an effect the other way counts as inactive or inconclusive.

Legend:
Tov-21-G = test: Primary qHTS to identify gynecologic anti-cancer compounds using libraries of approved drugs and bioactive compounds (AID 1345084); settings: Gynecologic cancer cell panel viability, ATPlite luminescence, 48 h; series mostly up to 57.5 µM; note: % is set by controls: 0 for no effect and ±100 for the full control effect; nearly all actives have a fitted effect of over 55% in size
In short: (§1)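 Cell viability after 48 h drug treatment, ATPlite luminescence readout; five doses.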

Tov112D = test: as above; settings: Gynecologic cancer cell panel viability, ATPlite luminescence, 48 h; series mostly up to 57.5 µM
In short: as §1

[1] = Drug repurposing screens with cells derived from glioblastoma tumor samples (AID 1345199); settings: GBM patient neurospheres viability, ATP luminescence, 48 h; note: nearly all actives have a fitted effect of over 40% in size; note: potency is the fitted concentration of half-maximal effect; for activity, negative = cell killing: % is set by controls: 0 for no effect and ±100 for the full control effect
In short: (§2)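 Four patient lines of CD133+ GBM neurospheres were screened at several concentrations; hits were retested in those lines plus three slower-growing GBM lines, using 48-hour treatment and ATP-based viability.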

astro = test: as above; settings: viability, ATP luminescence, 48 h; series mostly up to 45.9 µM
In short: as §2

[2] = molecular target: Nuclear receptor subfamily 1 group I member 2 (Rattus norvegicus) (UniProt Q9R1A7); test: qHTS assay for small molecule activators of the rat pregnane X receptor (rPXR) signaling pathway (AID 651751; call rule not given here; note: 0% is about no effect); settings: rPXR reporter cells, luciferase (One-Glo), 24 h
Sequence of Nuclear receptor subfamily 1 group I member 2 (Rattus norvegicus) (Q9R1A7 whole entry, looked up): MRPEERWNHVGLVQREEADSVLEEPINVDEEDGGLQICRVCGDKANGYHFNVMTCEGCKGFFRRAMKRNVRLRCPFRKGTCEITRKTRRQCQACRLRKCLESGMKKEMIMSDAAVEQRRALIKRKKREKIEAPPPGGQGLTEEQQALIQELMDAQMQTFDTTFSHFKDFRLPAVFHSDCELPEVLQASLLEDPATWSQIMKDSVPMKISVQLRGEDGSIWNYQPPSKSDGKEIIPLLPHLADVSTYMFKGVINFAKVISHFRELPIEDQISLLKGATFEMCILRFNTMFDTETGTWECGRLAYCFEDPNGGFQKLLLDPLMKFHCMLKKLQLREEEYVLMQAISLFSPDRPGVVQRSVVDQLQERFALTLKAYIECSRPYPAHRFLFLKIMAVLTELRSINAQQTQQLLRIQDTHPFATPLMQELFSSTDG

[3] = qHTS assay for small molecule activators of the human pregnane X receptor (PXR) signaling pathway (AID 720659; call rule not given here; note: 0% is about no effect); settings: DPX-2 HepG2 CYP3A4-luciferase, 24 h; series mostly up to 92.3 µM
[4] = at 45.9 µM (top of the series), tumour line B
[5] = at 45.9 µM (top of the series), tumour line D
[6] = at 46.1 µM (top of the series), tumour line C
[7] = at 20 µM (top of the series), tumour line C
[8] = at 46 µM (top of the series), tumour line A
[9] = at 21.2 µM (top of the series), tumour line B

COc1ccc(C2C(=O)c3ccccc3C2=O)cc1
inactive: Potency (Tov-21-G) | Potency (Tov112D) | activity, negative = cell killing [1, 4] -10.6% | activity, negative = cell killing [1, 5] -14.2% | activity, negative = cell killing [1, 6] -5.24% | Potency (astro)

C[C@]12CCC(=O)C=C1[C@@H]1C[C@@H]1[C@H]1[C@@H]3[C@@H]4C[C@@H]4[C@@]4(CCC(=O)O4)[C@@]3(C)CC[C@@H]12
inactive: Potency (Tov-21-G) | Potency (Tov112D) | activity, negative = cell killing [1, 4] -20.2% | activity, negative = cell killing [1, 5] -9.23% | activity, negative = cell killing [1, 6] -0.55% | Potency (astro)

C#C[C@]1(O)CC[C@H]2[C@@H]3CCC4=CC(=O)CC[C@@H]4[C@H]3CC[C@@]21C
inactive: Potency (Tov-21-G) | Potency (Tov112D) | activity, negative = cell killing [1, 4] -9.83% | activity, negative = cell killing [1, 5] 3.81% | activity, negative = cell killing [1, 6] -18.8% | Potency (astro)

C[C@]12CC[C@@H]3c4ccc(O)cc4CC[C@H]3[C@@H]1C[C@@H](O)[C@@H]2O
inactive: Potency (Tov-21-G) | Potency (Tov112D) | activity, negative = cell killing [1, 4] -9.53% | activity, negative = cell killing [1, 5] -17.2% | activity, negative = cell killing [1, 6] 22.1% | Potency (astro)

O=C(CCCN1CCC(O)(c2ccc(Br)cc2)CC1)c1ccc(F)cc1
active: Potency ([1]; tumour line A) 3.55 µM | Potency ([1]; tumour line D) 8.91 µM
inactive: Potency (Tov-21-G) | Potency (Tov112D) | activity, negative = cell killing [1, 7] 5.41% | Potency (astro)

CO/N=C1\CN(c2nc3c(cc2F)c(=O)c(C(=O)O)cn3C2CC2)CC1CN (centres undefined)
inactive: Potency (Tov-21-G) | Potency (Tov112D) | activity, negative = cell killing [1, 4] -0.703% | activity, negative = cell killing [1, 5] -7.84% | activity, negative = cell killing [1, 6] 13.8% | Potency (astro)

COC(=O)CCc1ccc(OCC(O)CNC(C)C)cc1 (centres undefined)
inactive: Potency (Tov-21-G) | Potency (Tov112D) | activity, negative = cell killing [1, 4] -6.72% | activity, negative = cell killing [1, 5] -12.4% | activity, negative = cell killing [1, 6] -12.3% | Potency (astro)

O=C(O)CCCCC(=O)O
inactive: Potency (Tov-21-G) | Potency (Tov112D) | activity, negative = cell killing [1, 4] 11.6% | activity, negative = cell killing [1, 5] -7.89% | activity, negative = cell killing [1, 8] -0.455% | activity, negative = cell killing [1, 6] 0.572% | Potency (astro) | max response [2] -0.0429% | outcome [3]

C=C1C[C@H]2[C@@H]3C=C(C)C4=CC(=O)CC[C@]4(C)[C@H]3CC[C@]2(C)[C@@]1(OC(C)=O)C(C)=O
inactive: Potency (Tov-21-G) | Potency (Tov112D) | activity, negative = cell killing [1, 4] -28.2% | activity, negative = cell killing [1, 5] -24.4% | activity, negative = cell killing [1, 6] -11.9% | Potency (astro)

O=C1c2ccccc2C(=O)C1c1ccccc1
inactive: Potency (Tov-21-G) | Potency (Tov112D) | activity, negative = cell killing [1, 7] 22.2% | activity, negative = cell killing [1, 9] -2.67% | activity, negative = cell killing ([1]; at 21.2 µM (top of the series), tumour line D) -10.9% | Potency (astro)

CC(C)(Oc1ccc(Cl)cc1)C(=O)O
inactive: Potency (Tov-21-G) | Potency (Tov112D) | activity, negative = cell killing [1, 4] -11.3% | activity, negative = cell killing [1, 5] 2.87% | activity, negative = cell killing [1, 8] -14.8% | activity, negative = cell killing [1, 6] -3.07% | Potency (astro) | max response [2] -4.53% | outcome [3]

Nc1ccc(C(=O)O)cc1
inactive: Potency (Tov-21-G) | Potency (Tov112D) | activity, negative = cell killing [1, 4] -6.59% | activity, negative = cell killing [1, 5] -1.8% | activity, negative = cell killing [1, 8] -31.3% | activity, negative = cell killing [1, 6] -10.3% | Potency (astro) | max response [2] -6.06% | outcome [3]

C[C@@H]1C[C@H]2[C@@H]3C[C@H](F)C4=CC(=O)C(Cl)=C[C@]4(C)[C@@]3(F)[C@@H](O)C[C@]2(C)[C@@]1(O)C(=O)CO
inactive: Potency (Tov-21-G) | Potency (Tov112D) | activity, negative = cell killing [1, 4] -15.9% | activity, negative = cell killing [1, 5] -23.3% | activity, negative = cell killing [1, 6] -24.8% | Potency (astro)

CCN(CCCCOC(=O)c1ccc(OC)c(OC)c1)C(C)Cc1ccc(OC)cc1 (centres undefined)
inactive: Potency (Tov-21-G) | Potency (Tov112D) | activity, negative = cell killing [1, 7] -2.24% | activity, negative = cell killing [1, 9] -9.34% | Potency (astro)
active: Potency ([1]; tumour line A) 5.62 µM

C[C@@H](CN(C)C)CN1c2ccccc2Sc2ccccc21
active: Potency ([1]; tumour line A) 8.91 µM
inactive: Potency (Tov-21-G) | Potency (Tov112D) | activity, negative = cell killing [1, 7] 31.6% | activity, negative = cell killing [1, 9] -28.5% | Potency (astro)

Cc1ncc(CSSCc2cnc(C)c(O)c2CO)c(CO)c1O
inactive: Potency (Tov-21-G) | Potency (Tov112D) | activity, negative = cell killing [1, 4] -0.0133% | activity, negative = cell killing [1, 5] -10.6% | activity, negative = cell killing [1, 6] 3.55% | Potency (astro)

CCOC(=O)OC(C)OC1=C(C(=O)Nc2ccccn2)N(C)S(=O)(=O)c2ccccc21 (centres undefined)
inactive: Potency (Tov-21-G) | Potency (Tov112D) | activity, negative = cell killing [1, 4] -23.8% | activity, negative = cell killing [1, 5] -1.93% | activity, negative = cell killing [1, 6] 20.6% | Potency (astro)

O=C(COc1ccc(Cl)cc1)N1CCN(Cc2ccc3c(c2)OCO3)CC1
inactive: Potency (Tov-21-G) | Potency (Tov112D) | activity, negative = cell killing [1, 4] -2.59% | activity, negative = cell killing [1, 5] -28.6% | Potency (astro)
active: Potency ([1]; tumour line A) 20 µM

CCN(CCCc1ccccc1)CCCc1ccccc1
inactive: Potency (Tov-21-G) | Potency (Tov112D) | activity, negative = cell killing [1, 7] -18.9% | activity, negative = cell killing [1, 9] 2.05% | Potency (astro)
active: Potency ([1]; tumour line A) 5.01 µM

CCCCCCCCCCCCCCCCCC(=O)OCC(O)CO (centres undefined)
inactive: Potency (Tov-21-G) | Potency (Tov112D) | activity, negative = cell killing [1, 4] -5.26% | activity, negative = cell killing [1, 5] -15.3% | activity, negative = cell killing [1, 6] 1% | Potency (astro)

CCCCCC=CCC=CCCCCCCCC(=O)OCC
inactive: Potency (Tov-21-G) | Potency (Tov112D) | activity, negative = cell killing [1, 4] -5.69% | activity, negative = cell killing [1, 5] -29.1% | activity, negative = cell killing [1, 6] -8.48% | Potency (astro)

CC(O)C(=O)O (centres undefined)
inactive: Potency (Tov-21-G) | Potency (Tov112D) | activity, negative = cell killing [1, 4] -5.68% | activity, negative = cell killing [1, 5] -11.1% | activity, negative = cell killing [1, 8] -8.3% | activity, negative = cell killing [1, 6] -6.94% | Potency (astro) | max response [2] 2.35% | outcome [3]
